# From PMC7862700, “An all-to-all approach to the identification of sequence-specific readers for epigenetic DNA modifications on cytosine”
# Tests used:
# Assay in all cases: DAPPL (digital affinity profiling via proximity ligation, sequencing); 10 mM Tris-HCl pH 7.5, 50 mM NaCl, 1 mM DTT, 4% glycerol, room temperature, 30 min; GST-TFs on glutathione beads, 16-mer random dsDNA library, 0.1% formaldehyde crosslink after washing; high values mean tight binding
# FEV = molecular target: T1, FEV (Homo sapiens, UniProt Q99581 1-238); settings: protein: recombinant; tags: N-terminal GST; dsDNA, one strand shown
# T1 sequence: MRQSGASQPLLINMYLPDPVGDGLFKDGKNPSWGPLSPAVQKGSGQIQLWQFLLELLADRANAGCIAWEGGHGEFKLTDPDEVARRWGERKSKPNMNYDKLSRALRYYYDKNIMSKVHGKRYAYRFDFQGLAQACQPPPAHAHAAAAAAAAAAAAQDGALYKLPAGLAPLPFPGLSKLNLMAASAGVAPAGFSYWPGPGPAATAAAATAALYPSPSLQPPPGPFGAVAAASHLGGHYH
# Outline: (§1)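 Beads coated with glutathione captured GST-fused human transcription factors that had been expressed in yeast, and the factors were then given DNA barcodes and pooled with a tag-only sample. The pools were incubated with 200 nmole of a random double-stranded 16-mer DNA library in Tris/NaCl/DTT/glycerol buffer for 30 min at room temperature, washed, crosslinked with 0.1% formaldehyde and proximity-ligated with BsaI/T4 ligase at 37 °C for 1 h. PCR amplification and Illumina NextSeq500 sequencing came last. Binding signal is each hexamer's read frequency for a factor divided by its frequency for the tag-only sample.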
# ETV5 = ETV5 (Homo sapiens, UniProt P41161 1-510); settings: protein: recombinant; tags: N-terminal GST; dsDNA, one strand shown
# ETV5, sequence (P41161 whole entry): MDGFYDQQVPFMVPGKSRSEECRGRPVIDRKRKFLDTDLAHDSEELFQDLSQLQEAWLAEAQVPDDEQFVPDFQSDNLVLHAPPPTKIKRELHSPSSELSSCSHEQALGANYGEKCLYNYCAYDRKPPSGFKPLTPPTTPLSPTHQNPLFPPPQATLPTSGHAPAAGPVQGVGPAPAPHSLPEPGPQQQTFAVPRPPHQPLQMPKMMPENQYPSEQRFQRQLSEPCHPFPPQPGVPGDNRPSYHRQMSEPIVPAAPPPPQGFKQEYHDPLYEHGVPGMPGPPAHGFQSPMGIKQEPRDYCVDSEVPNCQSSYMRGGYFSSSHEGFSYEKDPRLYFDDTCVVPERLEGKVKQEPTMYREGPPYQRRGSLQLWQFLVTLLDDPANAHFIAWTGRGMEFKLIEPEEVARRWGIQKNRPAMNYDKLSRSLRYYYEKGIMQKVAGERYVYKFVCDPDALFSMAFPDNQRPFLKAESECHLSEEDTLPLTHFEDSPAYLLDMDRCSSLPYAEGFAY
# Outline: as §1
# HSF1 = HSF1 (Homo sapiens, UniProt Q00613 1-529); settings: protein: recombinant; tags: N-terminal GST; chain copies: 3; dsDNA, one strand shown
# HSF1, sequence (Q00613 whole entry): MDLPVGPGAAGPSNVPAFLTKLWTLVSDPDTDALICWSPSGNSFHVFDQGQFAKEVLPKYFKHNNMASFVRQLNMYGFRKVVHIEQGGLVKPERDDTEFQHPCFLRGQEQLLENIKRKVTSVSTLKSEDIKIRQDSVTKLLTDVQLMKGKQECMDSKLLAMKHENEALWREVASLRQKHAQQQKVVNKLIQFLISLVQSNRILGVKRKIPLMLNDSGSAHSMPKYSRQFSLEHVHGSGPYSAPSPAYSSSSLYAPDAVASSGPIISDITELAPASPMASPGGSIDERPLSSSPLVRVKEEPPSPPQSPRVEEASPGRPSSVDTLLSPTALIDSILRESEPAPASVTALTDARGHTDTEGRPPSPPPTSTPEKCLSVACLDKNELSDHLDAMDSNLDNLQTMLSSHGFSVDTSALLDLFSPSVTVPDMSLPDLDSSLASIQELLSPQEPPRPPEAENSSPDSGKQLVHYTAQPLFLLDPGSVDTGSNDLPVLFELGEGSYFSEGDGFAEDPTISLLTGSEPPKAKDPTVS
# Outline: as §1
# SPIC = molecular target: T2, SPIC (Homo sapiens, UniProt Q8N5J4 1-248); settings: protein: recombinant; tags: N-terminal GST; dsDNA, one strand shown
# T2 sequence: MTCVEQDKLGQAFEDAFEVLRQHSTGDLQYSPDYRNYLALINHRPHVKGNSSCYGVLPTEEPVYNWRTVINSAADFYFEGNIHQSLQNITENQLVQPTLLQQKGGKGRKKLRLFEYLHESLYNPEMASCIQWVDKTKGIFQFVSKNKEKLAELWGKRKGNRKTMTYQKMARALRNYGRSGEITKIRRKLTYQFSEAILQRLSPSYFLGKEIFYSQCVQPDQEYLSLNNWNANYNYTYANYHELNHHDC
# Outline: as §1
# ELF4 = ELF4 (Homo sapiens, UniProt Q99607 1-663); settings: protein: recombinant; tags: N-terminal GST; dsDNA, one strand shown
# ELF4, sequence (Q99607 whole entry): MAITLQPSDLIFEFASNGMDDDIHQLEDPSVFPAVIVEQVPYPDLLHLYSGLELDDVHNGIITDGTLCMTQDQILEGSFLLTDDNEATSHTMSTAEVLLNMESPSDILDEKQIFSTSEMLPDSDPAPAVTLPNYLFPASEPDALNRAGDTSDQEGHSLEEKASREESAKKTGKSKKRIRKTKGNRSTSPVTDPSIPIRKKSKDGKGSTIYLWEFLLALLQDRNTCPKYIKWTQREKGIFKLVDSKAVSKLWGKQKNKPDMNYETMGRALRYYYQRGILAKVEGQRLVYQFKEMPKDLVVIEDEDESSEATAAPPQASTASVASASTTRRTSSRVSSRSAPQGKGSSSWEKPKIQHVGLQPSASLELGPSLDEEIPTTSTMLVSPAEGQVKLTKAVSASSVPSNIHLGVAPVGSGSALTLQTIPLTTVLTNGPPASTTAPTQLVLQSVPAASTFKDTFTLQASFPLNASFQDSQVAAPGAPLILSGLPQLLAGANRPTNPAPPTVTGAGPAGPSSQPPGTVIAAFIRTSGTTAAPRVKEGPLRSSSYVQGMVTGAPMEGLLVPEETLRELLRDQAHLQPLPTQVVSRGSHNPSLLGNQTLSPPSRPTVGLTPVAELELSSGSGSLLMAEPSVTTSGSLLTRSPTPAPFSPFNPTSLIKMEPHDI
# Outline: as §1
# ELK4 = molecular target: T3, ELK4 (Homo sapiens, UniProt P28324-2 1-405); settings: protein: recombinant; tags: N-terminal GST; dsDNA, one strand shown
# T3 sequence: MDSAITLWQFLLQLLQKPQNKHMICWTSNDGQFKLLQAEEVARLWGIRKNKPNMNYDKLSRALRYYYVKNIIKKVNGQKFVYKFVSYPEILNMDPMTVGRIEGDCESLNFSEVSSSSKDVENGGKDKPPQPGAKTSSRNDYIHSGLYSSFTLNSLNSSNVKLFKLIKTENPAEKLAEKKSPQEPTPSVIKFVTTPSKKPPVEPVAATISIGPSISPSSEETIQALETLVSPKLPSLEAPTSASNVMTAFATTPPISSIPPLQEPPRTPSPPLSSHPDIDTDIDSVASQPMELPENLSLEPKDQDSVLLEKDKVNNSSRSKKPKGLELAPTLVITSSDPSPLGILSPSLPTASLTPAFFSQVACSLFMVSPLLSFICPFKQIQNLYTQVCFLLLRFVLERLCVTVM
# Outline: as §1
# ETV2 = molecular target: T4, ETV2 (Homo sapiens, UniProt O00321 1-342); settings: protein: recombinant; tags: N-terminal GST; dsDNA, one strand shown
# T4 sequence: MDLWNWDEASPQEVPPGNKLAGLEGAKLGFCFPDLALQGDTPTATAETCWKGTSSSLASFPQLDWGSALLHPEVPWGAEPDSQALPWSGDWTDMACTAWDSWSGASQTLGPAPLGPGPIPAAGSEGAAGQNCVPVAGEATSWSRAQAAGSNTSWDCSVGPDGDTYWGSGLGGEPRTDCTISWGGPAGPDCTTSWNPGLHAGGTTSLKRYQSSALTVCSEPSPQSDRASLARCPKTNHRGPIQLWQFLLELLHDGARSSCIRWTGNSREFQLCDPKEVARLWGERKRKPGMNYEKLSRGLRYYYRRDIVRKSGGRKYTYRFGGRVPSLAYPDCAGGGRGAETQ
# Outline: as §1
# ELF3 = molecular target: T5, ELF3 (Homo sapiens, UniProt P78545 1-371); settings: protein: recombinant; tags: N-terminal GST; dsDNA, one strand shown
# T5 sequence: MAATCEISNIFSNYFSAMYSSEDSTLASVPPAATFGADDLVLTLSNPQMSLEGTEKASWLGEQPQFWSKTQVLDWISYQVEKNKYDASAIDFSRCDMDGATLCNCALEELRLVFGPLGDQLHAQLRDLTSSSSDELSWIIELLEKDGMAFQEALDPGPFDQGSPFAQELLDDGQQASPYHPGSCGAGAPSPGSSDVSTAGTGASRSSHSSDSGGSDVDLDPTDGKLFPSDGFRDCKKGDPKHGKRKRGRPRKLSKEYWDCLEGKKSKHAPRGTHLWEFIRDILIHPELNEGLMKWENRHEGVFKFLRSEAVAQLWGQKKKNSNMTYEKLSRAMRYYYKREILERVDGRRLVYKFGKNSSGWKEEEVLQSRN
# Outline: as §1
# CRX = CRX (Homo sapiens, UniProt O43186 1-299); settings: protein: recombinant; tags: N-terminal GST; dsDNA, one strand shown
# CRX, sequence (O43186 whole entry): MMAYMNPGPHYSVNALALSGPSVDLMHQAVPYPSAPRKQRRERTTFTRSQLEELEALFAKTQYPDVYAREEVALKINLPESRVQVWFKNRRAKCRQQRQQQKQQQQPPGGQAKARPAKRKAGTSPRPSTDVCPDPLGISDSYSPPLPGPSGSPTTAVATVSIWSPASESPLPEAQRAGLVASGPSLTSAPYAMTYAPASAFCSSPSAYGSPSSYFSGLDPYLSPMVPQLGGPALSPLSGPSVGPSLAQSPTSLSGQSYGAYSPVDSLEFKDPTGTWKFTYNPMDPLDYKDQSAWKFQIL
# Outline: as §1
# ETV1 = ETV1 (Homo sapiens, UniProt P50549 1-477); settings: protein: recombinant; tags: N-terminal GST; dsDNA, one strand shown
# ETV1, sequence (P50549 whole entry): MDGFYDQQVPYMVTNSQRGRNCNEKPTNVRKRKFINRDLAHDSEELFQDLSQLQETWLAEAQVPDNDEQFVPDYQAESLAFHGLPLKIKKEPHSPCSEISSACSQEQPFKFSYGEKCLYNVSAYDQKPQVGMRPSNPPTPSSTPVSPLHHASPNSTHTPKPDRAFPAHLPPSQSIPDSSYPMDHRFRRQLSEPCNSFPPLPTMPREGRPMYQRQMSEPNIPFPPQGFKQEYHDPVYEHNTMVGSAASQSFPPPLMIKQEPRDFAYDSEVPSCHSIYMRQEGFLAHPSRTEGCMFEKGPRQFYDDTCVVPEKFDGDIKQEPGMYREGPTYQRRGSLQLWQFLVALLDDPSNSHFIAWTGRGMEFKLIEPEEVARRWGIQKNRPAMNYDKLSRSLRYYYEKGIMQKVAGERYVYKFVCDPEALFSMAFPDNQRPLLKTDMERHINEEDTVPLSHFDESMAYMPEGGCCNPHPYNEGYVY
# Outline: as §1
# ERF = molecular target: T6, ERF (Homo sapiens, UniProt P50548 1-548); settings: protein: recombinant; tags: N-terminal GST; dsDNA, one strand shown
# T6 sequence: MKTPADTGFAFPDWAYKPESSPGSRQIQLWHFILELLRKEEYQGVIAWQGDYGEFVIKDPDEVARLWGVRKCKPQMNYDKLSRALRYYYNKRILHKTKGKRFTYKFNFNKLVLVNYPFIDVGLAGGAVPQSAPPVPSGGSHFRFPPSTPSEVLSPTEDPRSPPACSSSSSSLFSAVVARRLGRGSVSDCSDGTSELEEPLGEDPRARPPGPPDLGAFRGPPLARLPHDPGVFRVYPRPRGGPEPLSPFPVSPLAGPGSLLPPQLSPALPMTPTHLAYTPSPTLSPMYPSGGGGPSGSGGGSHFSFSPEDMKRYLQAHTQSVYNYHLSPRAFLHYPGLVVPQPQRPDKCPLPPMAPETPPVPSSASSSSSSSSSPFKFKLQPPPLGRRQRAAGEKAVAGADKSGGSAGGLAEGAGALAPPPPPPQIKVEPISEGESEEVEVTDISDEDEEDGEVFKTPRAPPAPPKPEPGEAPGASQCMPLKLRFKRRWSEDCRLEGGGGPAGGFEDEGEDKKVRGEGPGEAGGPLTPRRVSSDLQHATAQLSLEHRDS
# Outline: as §1
# ETV3L = molecular target: T7, ETV3L (Homo sapiens, UniProt Q6ZN32 1-361); settings: protein: recombinant; tags: N-terminal GST; dsDNA, one strand shown
# T7 sequence: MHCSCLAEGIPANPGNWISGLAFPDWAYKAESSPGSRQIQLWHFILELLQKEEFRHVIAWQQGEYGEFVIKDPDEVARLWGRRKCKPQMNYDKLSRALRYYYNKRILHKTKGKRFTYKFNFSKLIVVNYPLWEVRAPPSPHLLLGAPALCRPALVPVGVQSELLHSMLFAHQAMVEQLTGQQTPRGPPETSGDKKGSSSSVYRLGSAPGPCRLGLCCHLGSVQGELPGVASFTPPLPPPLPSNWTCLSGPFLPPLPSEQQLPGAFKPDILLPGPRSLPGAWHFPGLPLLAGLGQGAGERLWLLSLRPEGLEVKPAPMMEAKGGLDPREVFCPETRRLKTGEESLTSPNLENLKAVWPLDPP
# Outline: as §1
# ETS2 = molecular target: T8, ETS2 (Homo sapiens, UniProt P15036 1-469); settings: protein: recombinant; tags: N-terminal GST; dsDNA, one strand shown
# T8 sequence: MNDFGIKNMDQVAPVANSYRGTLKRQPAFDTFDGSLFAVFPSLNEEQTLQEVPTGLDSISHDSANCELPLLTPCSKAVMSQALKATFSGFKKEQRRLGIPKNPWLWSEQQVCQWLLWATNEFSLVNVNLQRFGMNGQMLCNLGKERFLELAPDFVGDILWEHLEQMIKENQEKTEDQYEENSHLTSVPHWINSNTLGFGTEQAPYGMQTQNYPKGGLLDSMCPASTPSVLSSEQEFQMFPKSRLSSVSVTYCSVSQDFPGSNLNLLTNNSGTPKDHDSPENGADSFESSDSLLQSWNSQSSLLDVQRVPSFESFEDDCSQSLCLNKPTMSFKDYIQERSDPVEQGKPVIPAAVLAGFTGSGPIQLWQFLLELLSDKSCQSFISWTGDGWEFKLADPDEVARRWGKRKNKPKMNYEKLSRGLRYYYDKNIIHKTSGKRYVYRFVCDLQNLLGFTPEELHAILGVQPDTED
# Outline: as §1
# SPDEF = molecular target: T9, SPDEF (Homo sapiens, UniProt O95238 1-335); settings: protein: recombinant; tags: N-terminal GST; dsDNA, one strand shown
# T9 sequence: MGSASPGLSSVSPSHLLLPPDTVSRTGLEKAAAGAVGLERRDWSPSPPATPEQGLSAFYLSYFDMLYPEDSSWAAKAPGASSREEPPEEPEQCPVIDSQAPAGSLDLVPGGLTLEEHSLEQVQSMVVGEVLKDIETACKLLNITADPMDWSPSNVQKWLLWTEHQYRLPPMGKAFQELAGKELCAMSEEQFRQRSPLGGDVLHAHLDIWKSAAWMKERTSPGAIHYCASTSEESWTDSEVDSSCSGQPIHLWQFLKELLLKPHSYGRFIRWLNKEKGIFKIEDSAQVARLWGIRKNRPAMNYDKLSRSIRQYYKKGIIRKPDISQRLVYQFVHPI
# Outline: as §1
# ETV7 = molecular target: T10, ETV7 (Homo sapiens, UniProt Q9Y603 1-341); settings: protein: recombinant; tags: N-terminal GST; dsDNA, one strand shown
# T10 sequence: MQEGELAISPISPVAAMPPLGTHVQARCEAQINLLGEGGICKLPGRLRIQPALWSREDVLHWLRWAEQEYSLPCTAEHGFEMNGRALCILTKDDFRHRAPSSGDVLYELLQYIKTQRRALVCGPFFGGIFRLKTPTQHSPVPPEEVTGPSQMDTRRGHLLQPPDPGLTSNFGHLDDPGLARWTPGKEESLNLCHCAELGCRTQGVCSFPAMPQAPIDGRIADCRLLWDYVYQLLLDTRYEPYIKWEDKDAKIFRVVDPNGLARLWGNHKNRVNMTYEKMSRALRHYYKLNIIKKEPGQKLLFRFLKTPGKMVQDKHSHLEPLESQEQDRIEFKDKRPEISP
# Outline: as §1
# ELF5 = molecular target: T11, ELF5 (Homo sapiens, UniProt Q9UKW6-2 1-255); settings: protein: recombinant; tags: N-terminal GST; dsDNA, one strand shown
# T11 sequence: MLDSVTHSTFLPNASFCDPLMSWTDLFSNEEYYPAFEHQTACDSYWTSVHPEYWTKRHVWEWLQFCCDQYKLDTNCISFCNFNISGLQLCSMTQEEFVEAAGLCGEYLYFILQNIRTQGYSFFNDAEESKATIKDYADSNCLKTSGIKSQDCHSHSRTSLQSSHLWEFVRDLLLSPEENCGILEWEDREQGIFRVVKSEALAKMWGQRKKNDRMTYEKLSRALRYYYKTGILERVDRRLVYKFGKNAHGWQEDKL
# Outline: as §1
# ETV3 = molecular target: T12, ETV3 (Homo sapiens, UniProt P41162-2 1-143); settings: protein: recombinant; tags: N-terminal GST; dsDNA, one strand shown
# T12 sequence: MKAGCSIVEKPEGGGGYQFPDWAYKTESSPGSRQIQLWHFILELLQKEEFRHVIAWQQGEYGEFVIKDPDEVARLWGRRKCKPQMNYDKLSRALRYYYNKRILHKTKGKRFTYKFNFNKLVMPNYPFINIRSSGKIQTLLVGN
# Outline: as §1
# ETV6 = ETV6 (Homo sapiens, UniProt P41212 1-452); settings: protein: recombinant; tags: N-terminal GST; dsDNA, one strand shown
# ETV6, sequence (P41212 whole entry): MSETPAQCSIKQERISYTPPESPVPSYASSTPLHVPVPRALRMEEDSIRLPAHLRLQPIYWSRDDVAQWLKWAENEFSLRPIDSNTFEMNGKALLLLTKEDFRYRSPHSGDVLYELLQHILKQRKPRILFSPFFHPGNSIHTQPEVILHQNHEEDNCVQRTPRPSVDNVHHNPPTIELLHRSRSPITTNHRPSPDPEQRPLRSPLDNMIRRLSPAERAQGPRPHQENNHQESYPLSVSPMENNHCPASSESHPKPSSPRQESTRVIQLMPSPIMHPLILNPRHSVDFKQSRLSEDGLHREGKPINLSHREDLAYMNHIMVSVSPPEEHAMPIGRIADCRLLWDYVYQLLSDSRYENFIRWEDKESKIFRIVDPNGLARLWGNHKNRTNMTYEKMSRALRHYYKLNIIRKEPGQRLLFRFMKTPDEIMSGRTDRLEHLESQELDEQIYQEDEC
# Outline: as §1
sequence,measurement,setting,value
AATGAA,binding signal,FEV,"1.11 fold enrichment (6-mer frequency, TF over GST control)"
same,binding signal,ETV5,"1.16 fold enrichment (6-mer frequency, TF over GST control)"
same,binding signal,HSF1,"1.12 fold enrichment (6-mer frequency, TF over GST control)"
same,binding signal,SPIC,"1.26 fold enrichment (6-mer frequency, TF over GST control)"
same,binding signal,ELF4,"1.2 fold enrichment (6-mer frequency, TF over GST control)"
same,binding signal,ELK4,"1.24 fold enrichment (6-mer frequency, TF over GST control)"
same,binding signal,ETV2,"1.08 fold enrichment (6-mer frequency, TF over GST control)"
same,binding signal,ELF3,"1.24 fold enrichment (6-mer frequency, TF over GST control)"
same,binding signal,CRX,"1.03 fold enrichment (6-mer frequency, TF over GST control)"
same,binding signal,ETV1,"1.17 fold enrichment (6-mer frequency, TF over GST control)"
same,binding signal,ERF,"1.29 fold enrichment (6-mer frequency, TF over GST control)"
same,binding signal,ETV3L,"1.19 fold enrichment (6-mer frequency, TF over GST control)"
same,binding signal,ETS2,"1.15 fold enrichment (6-mer frequency, TF over GST control)"
same,binding signal,SPDEF,"1.04 fold enrichment (6-mer frequency, TF over GST control)"
same,binding signal,ETV7,"1.18 fold enrichment (6-mer frequency, TF over GST control)"
same,binding signal,ELF5,"1.22 fold enrichment (6-mer frequency, TF over GST control)"
same,binding signal,ETV3,"1.17 fold enrichment (6-mer frequency, TF over GST control)"
same,binding signal,ETV6,"1.23 fold enrichment (6-mer frequency, TF over GST control)"
